The record followed here is PubChem BioAssay.

Where “and” joins values, the source holds several entries; their conditions need not be identical. Equal entries are not always repeated. Inconclusive results are not listed. For some of these results: Results with a measured potency or affinity are listed apart. Calls of active or inactive are those of the source.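 Rule for the calls, unless noted: active = mean z-score across replicates of 1.96 or higher in either the MELAS or the Rieske mutant cell line; inactive = the rest.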

By inhibition is commonly meant the change of the read-out against control, counted positive when it falls. What is called viability is a per cent measure of how many cells are alive, often set against a control.

The target in assay [1] is 6-phosphogluconate dehydrogenase, decarboxylating (Homo sapiens) (UniProt P52209). The assay can be described thus: 6PGD enzyme inhibitors, primary screen, biochemical, human, recombinant enzyme, NADPH absorbance (AID 1159550;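 active = at least 20% inhibition of 6-phosphogluconate dehydrogenase activity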). As to conditions: recombinant 6PGD, NADPH absorbance 341 nm; at 10 µM; stronger effect = higher value.
A short description of assay [2]: differential killing of epithelial or mesenchymal cells, primary screen, imaging, PC-3E GFP, TEM4-18 mCherry, co-culture (AID 1345086;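 active = compounds killing one labelled cell type while sparing the other, by normalised counts and ratio limits, not self-fluorescent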;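 for all read-outs here: cells exposed to compound for 72 h before imaging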;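 for red/green cell ratio (normalised): normalised mesenchymal count divided by normalised epithelial count so high means epithelial killing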). As to conditions: imaging cell counts, at 1 µM; for red/green cell ratio (normalised): actives lie on both sides, counts scaled to control wells, 1 = unselective.
The nature of assay [3]: polyglutamine-triggered caspase-3 activation inhibitors, cell-based (AID 1583). As to conditions: polyglutamine-induced caspase-3 activation, cell assay; stronger effect = higher value;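 tested at 10 µM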.
Assay [4] in a line: suppressors of polyQ aggregation in yeast, 75Q-TubU reporter (AID 1593). As to conditions: Yeast 75Q polyglutamine aggregation reporter.
Assay [5] in a line: rescue of polyQ-huntingtin neuronal dysfunction in worms, whole organism, C. elegans mechanosensory neurons, N-terminal huntingtin (AID 1599). As to conditions: touch response, stronger effect = higher value.
Assay [6] in a line: inhibitors of mitochondrial cytochrome c release, biochemical, purified mitochondria (AID 1603).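 Note: mouse liver mitochondria challenged with calcium chloride; signal normalized to the plate average as 100%.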 As to conditions: stronger effect = lower value.
Assay [7] can be described thus: inhibitors of polyQ protein aggregation (AID 1604). As to conditions: polyglutamine-induced protein aggregation inhibition assay; stronger effect = higher value; tested at 2.5 µM.
The nature of assay [8]: enhancers of glutamate uptake in motor neurons, MN-1 cell line (AID 1612).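 Note: tested at 1 µM final; 0% = mean of DMSO vehicle wells on each plate; positive means more glutamate uptake than control and negative means less.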 As to conditions: MN-1 motor neuron cells, stronger effect = higher value.
The nature of assay [9]: suppressors of polyglutamine aggregation in yeast, 75Q-TubH (AID 1616). As to conditions: S. cerevisiae 75Q-TubH polyglutamine aggregation suppression; stronger effect = higher value.
Assay [10] is described as follows: hESC survival regulators, cell-based (AID 493140; call rule not given here;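 note: cells exposed to compounds for four days before counting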). As to conditions: human embryonic stem cell survival screen; stronger effect = higher value.
Assay [11] is described as follows: Cy5 fluorescence interference with SSB-bound oligo, artefact control for HCV NS3 helicase inhibitor project, biochemical, NIH Clinical Collection, E. coli SSB (AID 743268; call rule not given here).
In assay [12] the test system is Hepatitis C virus NS3 helicase. The assay can be described thus: HCV NS3 helicase inhibitors, primary screen, biochemical, fluorescence polarization, NIH Clinical Collection (AID 743270; call rule not given here). As to conditions: NS3 helicase binding to Cy5-dT15 DNA, stronger effect = higher value, concentration not given here. In general terms: Fluorescence polarisation rises when a labelled molecule tumbles more slowly, as on binding a larger partner.

Assay [13] is described as follows: survival rescue of mitochondrial mutant cells in low glucose, primary screen, MELAS cybrids, Rieske KO mouse fibroblasts, CellTiter-Glo (AID 1508586).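 Note: z relative to plate mean and SD of compound and empty wells.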 In general terms: Cellular ATP, detected with luciferase, serves as a proxy for viable cell number.
Assay [14] addresses NAD(+) hydrolase SARM1 (Homo sapiens) (UniProt Q6SZW1). The experiment in a line: SARM1 TIR NADase inhibitors, cell lysate, NAD-Glo luminescence (AID 1508614;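 active = compound whose remaining NAD level is above about 45 nM, limit read from the data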;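 note: higher remaining NAD means stronger inhibition of SARM1 NADase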). As to conditions: SAM-TIR HEK293T lysate NADase, at 1 µM, stronger effect = higher value.
Assay [15] addresses Mitogen-activated protein kinase 7 (Homo sapiens) (UniProt Q13164). The assay can be described thus: ERK5 transactivation activators in reporter cells, primary screen, cell-based, HTS (AID 1508626;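 active = luciferase signal above three times the same-plate solvent-only control wells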;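 note: luciferase driven by Gal4-ERK5 fusion binding five Gal4 sites before minimal TATA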). As to conditions: HeLa Gal4-ERK5 transactivation, 18 h, at 5 µM, stronger effect = higher value.
The nature of assay [16]: viability rescue of complex I mutant cybrids, primary screen, cell-based, galactose medium, ATP luminescence (AID 1645843;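 active = z-score of at least 1.8 in each of two replicates, scored against plate mean and spread of sample wells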;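 note: positive z means more ATP and so rescue of galactose-driven cybrid death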). As to conditions: complex I mutant cybrid cells, 72 h, stronger effect = higher value.
Assay [17] is described as follows: SU-DIPG-VI glioma cell viability, MIPE4.0 library, CellTiter-Glo luminescence, qHTS (AID 1347066; cut-off not given, nearly all actives have AC50 up to about 30 µM;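 note: cells exposed to compound for 48 hours before readout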). As to conditions: CellTiter-Glo ATP luminescence.
Assay [18] in a line: liver-stage malaria parasite growth inhibition, primary screen, cell-based, HepG2, luciferase luminescence, HepG2 viability (AID 624349; in the data active = parasite load remaining mostly below about 12%, no sharp cut-off; inactive = mostly above about 10%;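 note: 100% = mean of DMSO negative control wells on the same plate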). As to conditions: P. berghei liver stage in HepG2, luciferase luminescence, concentration not given here; parasite load remaining: stronger effect = lower value; viability: measured here: HepG2 viability without parasites.
A short description of assay [19]: sensitizers of A549 cells to miR-34 induction, primary screen, imaging, A549 dox-inducible miR-34, nuclei and caspase counts (AID 1347080;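 active = compounds whose cell count with miR-34 switched on is under 0.7 times the count with it off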). As to conditions: A549 miR-34 inducible, Hoechst nuclei count, 48 h.
Where [20] appears, read: measured here: epithelial PC-3E GFP cell survival.
[21] abbreviates: measured here: mesenchymal TEM4-18 mCherry cell survival.
Setting [22] is: MELAS cybrid survival, CellTiter-Glo 48 h, stronger effect = higher value.
The mark [23] stands for this setting: Rieske KO mouse fibroblast survival, CellTiter-Glo 72 h.

6-phosphogluconate dehydrogenase, decarboxylating (Homo sapiens), sequence (P52209 whole entry, looked up): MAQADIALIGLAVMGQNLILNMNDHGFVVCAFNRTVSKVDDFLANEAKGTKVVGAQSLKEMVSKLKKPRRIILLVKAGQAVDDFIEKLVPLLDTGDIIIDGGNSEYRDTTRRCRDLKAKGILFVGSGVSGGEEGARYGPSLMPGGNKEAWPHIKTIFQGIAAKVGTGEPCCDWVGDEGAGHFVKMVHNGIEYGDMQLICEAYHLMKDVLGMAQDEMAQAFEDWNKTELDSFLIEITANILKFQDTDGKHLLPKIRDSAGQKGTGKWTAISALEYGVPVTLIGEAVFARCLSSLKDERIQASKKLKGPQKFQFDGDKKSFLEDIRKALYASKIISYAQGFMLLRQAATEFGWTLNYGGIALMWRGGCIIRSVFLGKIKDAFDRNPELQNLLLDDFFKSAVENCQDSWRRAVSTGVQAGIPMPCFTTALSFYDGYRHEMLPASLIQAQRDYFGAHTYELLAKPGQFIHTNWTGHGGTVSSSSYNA
Mitogen-activated protein kinase 7 (Homo sapiens), sequence (Q13164 whole entry, looked up, the tested form may be a part): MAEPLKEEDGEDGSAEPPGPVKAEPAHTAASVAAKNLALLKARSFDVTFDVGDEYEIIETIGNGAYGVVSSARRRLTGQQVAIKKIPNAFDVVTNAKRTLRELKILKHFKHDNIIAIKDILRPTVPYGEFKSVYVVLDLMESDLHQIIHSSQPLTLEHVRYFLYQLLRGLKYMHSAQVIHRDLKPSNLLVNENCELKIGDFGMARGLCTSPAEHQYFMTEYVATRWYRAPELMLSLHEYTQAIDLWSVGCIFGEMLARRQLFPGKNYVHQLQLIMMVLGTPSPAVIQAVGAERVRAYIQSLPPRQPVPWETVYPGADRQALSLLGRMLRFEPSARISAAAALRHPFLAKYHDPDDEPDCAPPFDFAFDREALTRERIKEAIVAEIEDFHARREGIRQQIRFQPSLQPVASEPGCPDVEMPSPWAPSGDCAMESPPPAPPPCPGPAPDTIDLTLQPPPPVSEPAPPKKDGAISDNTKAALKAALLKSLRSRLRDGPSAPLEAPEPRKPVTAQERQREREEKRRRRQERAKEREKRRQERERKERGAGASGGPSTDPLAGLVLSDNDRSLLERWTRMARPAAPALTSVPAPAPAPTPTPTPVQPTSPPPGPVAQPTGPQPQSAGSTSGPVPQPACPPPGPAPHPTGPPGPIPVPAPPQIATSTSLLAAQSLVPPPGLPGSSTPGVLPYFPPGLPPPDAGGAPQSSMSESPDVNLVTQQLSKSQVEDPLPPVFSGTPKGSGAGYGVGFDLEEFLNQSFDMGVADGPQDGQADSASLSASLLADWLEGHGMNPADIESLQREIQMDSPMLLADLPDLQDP
NAD(+) hydrolase SARM1 (Homo sapiens), sequence (Q6SZW1 whole entry, looked up, the tested form may be a part): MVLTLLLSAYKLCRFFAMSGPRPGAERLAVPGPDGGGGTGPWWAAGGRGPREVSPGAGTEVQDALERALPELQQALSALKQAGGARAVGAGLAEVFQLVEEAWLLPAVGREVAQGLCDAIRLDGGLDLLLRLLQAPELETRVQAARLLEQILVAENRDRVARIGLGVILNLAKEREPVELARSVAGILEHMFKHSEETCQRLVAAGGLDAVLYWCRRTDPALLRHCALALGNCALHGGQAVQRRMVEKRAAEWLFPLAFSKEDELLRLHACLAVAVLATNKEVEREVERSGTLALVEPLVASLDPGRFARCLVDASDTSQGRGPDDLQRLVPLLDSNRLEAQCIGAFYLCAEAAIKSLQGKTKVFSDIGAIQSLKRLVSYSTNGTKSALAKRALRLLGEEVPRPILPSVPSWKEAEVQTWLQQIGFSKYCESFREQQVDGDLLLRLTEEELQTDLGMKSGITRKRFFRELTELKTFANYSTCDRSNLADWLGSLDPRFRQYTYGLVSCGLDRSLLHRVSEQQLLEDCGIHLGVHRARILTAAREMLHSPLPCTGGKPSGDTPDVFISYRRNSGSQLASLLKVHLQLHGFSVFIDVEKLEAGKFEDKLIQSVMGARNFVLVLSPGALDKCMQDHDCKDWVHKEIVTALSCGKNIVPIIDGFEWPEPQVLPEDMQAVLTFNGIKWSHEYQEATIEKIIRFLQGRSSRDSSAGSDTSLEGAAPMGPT

As for `CCC/C=C1\OC(=O)C2=C1CCC=C2`, the inhibition in [1] was 3.63% (inactive). Also, in assay [2], the red/green cell ratio (normalised) was 1.13 (inactive). The normalised cell number was 0.83 in assay [2] (setting [20]) and 0.94 in assay [2] (setting [21]).

In the case of `COc1cc(OC)c2c(=O)cc(-c3ccccc3)oc2c1`, the inhibition in [1] was 13.7% (inactive). Besides, the red/green cell ratio (normalised) in assay [2] was 0.95 (inactive). The normalised cell number turned out to be 1.06 in assay [2] (setting [20]) and 1.01 in [2] (setting [21]).

On to `Cn1cc[nH]c1=S`, for which the inhibition in assay [3] is 14.9%; in assay [12], -3.18% (inactive); in assay [1], -12.3% (inactive). Further, in [4], the score turned out to be 1.43. The rescue above control in [5] is -4.12. Also, the cytochrome c release ratio in assay [6] worked out at 1.1. In assay [7], the inhibition of aggregation stood at 48%. Also, the glutamate uptake change in assay [8] is -2.61%. Also, the aggregation suppression score in assay [9] amounted to 1.46. In addition, the survival in assay [10] was 1.42 (inactive). Besides, the fluorescence ratio in assay [11] is 1.03 (inactive). Also, in [2], the red/green cell ratio (normalised) was 0.96 (inactive). The normalised cell number in assay [2] (setting [20]) was 1.12; in assay [2] (setting [21]), 1.08. In addition, the z-score in assay [13] (setting [22]) is -0.106 (inactive) and 0.275 (inactive) and 0.138 (inactive); in [13] (setting [23]), 0.1 and 0.646 and -0.619; in assay [16], 1.27 (inactive) and 0.25 (inactive). Besides, the remaining NAD in assay [14] was 10 nM (inactive). The luciferase signal in assay [15] is 92 AU (inactive).

As for `Cc1ccc(N(CC2=NCCN2)c2cccc(O)c2)cc1`, the inhibition in assay [3] is 0.92%; in [1] it was -2.41% (inactive). The same molecule displayed a score in assay [4] of 1.23. In assay [5], this molecule returned a rescue above control of -6.1. Moreover, in [6], the cytochrome c release ratio came to 0.77. The inhibition of aggregation in [7] was determined as 56.3%. In addition, the glutamate uptake change in [8] is -12.3%. In addition, the aggregation suppression score in [9] worked out at 1.42. Besides, the survival in assay [10] is 15.2 (inactive). The red/green cell ratio (normalised) in [2] was 1 (inactive). In addition, the figures for the normalised cell number in assay [2] (setting [20]) and in assay [2] (setting [21]) were 0.96 and 0.97, respectively. In assay [17], the molecule was classed as inactive. Moreover, the z-score was 0.136 (inactive) and 0.319 (inactive) and 0.784 (inactive) in [13] (setting [22]); -0.0354 and 0.524 and 0.332 in assay [13] (setting [23]); -0.355 (inactive) and 0.035 (inactive) in assay [16]. Moreover, the remaining NAD in [14] was 10 nM (inactive). Also, the luciferase signal in [15] is 116 AU (inactive).

For the molecule `CCCc1nc(C(C)(C)O)c(C(=O)OCc2oc(=O)oc2C)n1Cc1ccc(-c2ccccc2-c2nn[nH]n2)cc1`, the parasite load remaining in [18] is 123% (inactive) and 56.6% (inactive) and 38.5% (inactive). For the same molecule, the viability in [18] was 84.8% and 93.3% and 100%. The inhibition in [1] is -1.37% (inactive). Further, the red/green cell ratio (normalised) in assay [2] is 1.07 (inactive). The normalised cell number worked out at 1.01 in assay [2] (setting [20]) and 1.08 in assay [2] (setting [21]). The fold change is 0.993 (inactive) and 0.942 (inactive) and 0.929 (inactive) in assay [19] (stronger effect = lower value, cell number ratio, induced over uninduced); 0.262 and 5.26 and 0.77 in [19] (measured here: relative caspase fold change +Dox/-Dox). Moreover, the cell count in assay [19] (measured here: total cells with miR-34 induction, stronger effect = lower value) was 7890 and 12500 and 10500; in assay [19] (measured here: total cells without miR-34 induction), 7940 and 13300 and 11300. Moreover, the z-score in [13] (setting [22]) was -0.0808 (inactive) and -0.0697 (inactive) and -0.516 (inactive); in assay [13] (setting [23]), -0.0525 and -0.445 and -0.184; in assay [16], 0.375 (inactive). Besides, the remaining NAD in assay [14] was 10 nM (inactive). Also, the luciferase signal in assay [15] is 116 AU (inactive).

Consider `CC1=C(CCC(=O)O)c2cc3nc(cc4[nH]c(cc5[nH]c(cc1n2)c(C)c5C(C)O)c(C)c4C(C)O)C(C)=C3CCC(=O)O` (centres undefined), for which the inhibition in [1] was 12.1% (inactive). Moreover, the red/green cell ratio (normalised) in [2] is 1.39 (inactive). Further, the values for the normalised cell number in assay [2] (setting [20]) and in [2] (setting [21]) were 0.93 and 1.29, respectively.
